From PubChem BioAssay come the findings set out here.

The nature of test [1]: P. berghei load reduction in hepatocytes – cell-based, HepG2, luciferase luminescence, HepG2 viability, primary screen (AID 624349).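 Further: 100% = mean of DMSO negative control wells on the same plate.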 As to conditions: P. berghei liver stage in HepG2, luciferase luminescence, concentration not given here; parasite load remaining: stronger effect = lower value; viability: measured here: HepG2 viability without parasites.
Test [2] is described as follows: viability loss with induced miR-34 in A549 – imaging, A549 dox-inducible miR-34, nuclei and caspase counts, primary screen (AID 1347080;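 active means compounds whose cell count with miR-34 switched on is under 0.7 times the count with it off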). As to conditions: A549 miR-34 inducible, Hoechst nuclei count, 48 h.
Test [3] can be described thus: MELAS cybrid and Rieske KO viability enhancers – cell-based, MELAS cybrids, Rieske KO mouse fibroblasts, CellTiter-Glo, primary screen (AID 1508586;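 active means mean z-score across replicates of 1.96 or higher in either the MELAS or the Rieske mutant cell line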;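 further: z relative to plate mean and SD of compound and empty wells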). As to conditions: low glucose. (In general: ATP-based viability assays read luminescence as a measure of living cells.)
Test [4] is described as follows: compounds altering viability of human ES cells (AID 493140; call rule not given here;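 further: cells exposed to compounds for four days before counting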). As to conditions: human embryonic stem cell survival screen; stronger effect = higher value.
Setting [5] is: stronger effect = lower value, cell number ratio, induced over uninduced.
Where [6] appears, read: measured here: relative caspase fold change +Dox/-Dox.
The mark [7] stands for this setting: measured here: total cells with miR-34 induction, stronger effect = lower value.
Setting [8] is: measured here: total cells without miR-34 induction.
Setting [9] is: MELAS cybrid survival, CellTiter-Glo 48 h, stronger effect = higher value.
Setting [10] is: Rieske KO mouse fibroblast survival, CellTiter-Glo 72 h.

Values joined by “and” are separate entries in the source; they are usually repeats but may differ in a detail not shown here. Equal values may be shown once. Active and inactive are the calls of the source. Unless noted, no stated cut-off is given here; in the data, active means parasite load remaining mostly below about 12% (no sharp cut-off); inactive means mostly above about 10%.

Consider `CN[C@@H]1C(O[C@H]2O[C@H](CO)[C@@H](N)[C@H](O)[C@H]2O)O[C@H]2C[C@@H](N)[C@@H](O[C@H]3[C@H](O)[C@@H](O)[C@H](N)C[C@@H]3N)OC2[C@@H]1O` (stereo partly specified), for which, in test [1], the parasite load remaining is 95.7% (inactive). Besides, the viability in test [1] was determined as 72.5%. For the same compound, the fold change in test [2] (setting [5]) is 1.02 (inactive); in test [2] (setting [6]), 0.823. Also, the cell count is 9080 in test [2] (setting [7]) and 8920 in test [2] (setting [8]). Also, the z-score in test [3] (setting [9]) was 0.718 (inactive); in test [3] (setting [10]), -0.268.

In the case of `CNC(=O)c1c(I)c(C(=O)NCC(=O)Nc2c(I)c(C(=O)O)c(I)c(C(=O)NCCO)c2I)c(I)c(N(C)C(C)=O)c1I`, the survival in test [4] is 10.4 (inactive). For the same compound, in test [1], the parasite load remaining was 91.6% (inactive). Besides, the viability in test [1] is 71.7%. The fold change is 0.94 (inactive) in test [2] (setting [5]) and 0.7 in test [2] (setting [6]). In addition, the cell count in test [2] (setting [7]) came to 9020; in test [2] (setting [8]), 9600. In addition, the z-score in test [3] (setting [9]) is -0.247 (inactive); in test [3] (setting [10]) it was 0.501.

As to `CC(=O)Nc1c(I)c(C(=O)N[C@H]2C(O)O[C@H](CO)[C@@H](O)[C@@H]2O)c(I)c(N(C)C(C)=O)c1I` (stereo partly specified), the parasite load remaining in test [1] was 113% (inactive). In addition, in test [1], the viability turned out to be 109%. Besides, the fold change in test [2] (setting [5]) was 0.901 (inactive); in test [2] (setting [6]), 1.22. For the same compound, the values for the cell count in test [2] (setting [7]) and in test [2] (setting [8]) were 9390 and 10400, respectively. Further, the z-score in test [3] (setting [9]) was 0.559 (inactive); in test [3] (setting [10]) it was 0.37.

In the case of `O=C1NCCN1c1ncc([N+](=O)[O-])s1`, the survival in test [4] was 3.92 (inactive). In test [1], the parasite load remaining is 95% (inactive) and 83.2% (inactive). Further, the viability in test [1] is 122% and 79.5%. Further, the results for the fold change in test [2] (setting [5]) and in test [2] (setting [6]) were 0.899 (inactive) and 1.68, respectively. Also, the cell count in test [2] (setting [7]) amounted to 8920; in test [2] (setting [8]), 9920. The figures for the z-score in test [3] (setting [9]) and in test [3] (setting [10]) were 0.58 (inactive) and -0.169, respectively.

Consider `CC(C)(C)CC(C)(C)c1ccc(OCOCCOCCO)c(Cc2cc(C(C)(C)CC(C)(C)C)cc(Cc3cc(C(C)(C)CC(C)(C)C)ccc3OCOCCOCCO)c2OCOCCOCCO)c1`, for which, in test [4], the survival is 1.75 (inactive). The parasite load remaining in test [1] is 112% (inactive). The viability in test [1] amounted to 98.8%. Further, the fold change was 0.877 (inactive) in test [2] (setting [5]) and 1.23 in test [2] (setting [6]). For the same compound, the cell count was 7920 in test [2] (setting [7]) and 9040 in test [2] (setting [8]). Besides, the figures for the z-score in test [3] (setting [9]) and in test [3] (setting [10]) were -2.08 (inactive) and -1.21, respectively.

For `CCOC1O[C@H]([C@@H](COCc2ccccc2)OCc2ccccc2)[C@H](OCc2ccccc2)[C@H]1O` (stereo partly specified), the parasite load remaining in test [1] is 66.9% (inactive). Also, the viability in test [1] amounted to 70.5%. For the same compound, the fold change in test [2] (setting [5]) is 0.904 (inactive); in test [2] (setting [6]) it was 0.887. Further, the cell count in test [2] (setting [7]) worked out at 8110; in test [2] (setting [8]), 8970. The z-score was -0.366 (inactive) in test [3] (setting [9]) and 0.506 in test [3] (setting [10]).

Turning to `CCCC1C(=O)N2C(N(C)C)=Nc3ccc(C)cc3N2C1=O` (stereo unspecified), in test [4], the survival is 9.17 (inactive). Besides, the parasite load remaining in test [1] was 172% (inactive). Also, the viability in test [1] was determined as 71.8%. Moreover, the fold change in test [2] (setting [5]) was 0.881 (inactive); in test [2] (setting [6]) it was 0.721. For the same compound, the cell count was found to be 8830 in test [2] (setting [7]) and 10000 in test [2] (setting [8]). In addition, the figures for the z-score in test [3] (setting [9]) and in test [3] (setting [10]) were 0.00688 (inactive) and -0.91, respectively.

For the compound `CCCC(=O)Nc1ncnc2c1ncn2[C@@H]1O[C@@H]2OP(=O)(O)OC[C@H]2[C@H]1OC(=O)CCC`, in test [1], the parasite load remaining is 71.6% (inactive). Moreover, the viability in test [1] worked out at 101%. Besides, the fold change in test [2] (setting [5]) is 0.912 (inactive); in test [2] (setting [6]), 1.18. The cell count in test [2] (setting [7]) was 9650; in test [2] (setting [8]), 10600. The z-score in test [3] (setting [9]) was 0.66 (inactive); in test [3] (setting [10]) it was 0.0496.

As to `OC(CCN1CCCCC1)(c1ccccc1)C1C[C@@H]2C=C[C@H]1C2` (stereo partly specified), in test [1], the parasite load remaining is 24.7% (inactive). Further, the viability in test [1] came to 105%. The values for the fold change in test [2] (setting [5]) and in test [2] (setting [6]) were 0.888 (inactive) and 1.45, respectively. Moreover, the cell count in test [2] (setting [7]) was found to be 8210; in test [2] (setting [8]) it was 9240. Moreover, the z-score in test [3] (setting [9]) is -0.0819 (inactive); in test [3] (setting [10]), -0.0447.

As a reminder, the viability is a read-out of living cells in per cent, often relative to untreated cells.
